Results filed as inconclusive are left out. Active and inactive are the calls of the source. Unless noted, calls come from the whole dose curve; as a rule, active = well fitted curve in the direction sought with a large enough effect in the repeat runs; inconclusive = weak or mixed curves; inactive = no such curve, though single readings can be large; an effect the other way counts as inactive or inconclusive.
What was measured:
[1] = qHTS assay to test for compound auto fluorescence at 535 nm (green) in HEK293 cells (AID 720680)
[2] = qHTS assay to test for compound auto fluorescence at 460 nm (blue) in HEK293 cell free culture (AID 720681)
How it was run: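 Test compounds were pinned into cell-free culture medium (DMEM with 10% FBS) and fluorescence was read directly at Ex/Em 405/460 nm. Signals were expressed as fluorescence equivalents of triamterene, with DMSO vehicle as control.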

[3] = qHTS assay to test for compound auto fluorescence at 535 nm (green) in HEK293 cell free culture (AID 720682)
How it was run: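 Green-label autofluorescence (485 nm excitation, 535 nm emission) measured on compound added to cell-free culture medium (DMEM, 10% FBS). Output is expressed relative to fluorescein.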

[4] = qHTS assay to test for compound auto fluorescence at 590 nm (red) in HEK293 cell free culture (AID 720683)
How it was run: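 Tox21 10K library compounds were pinned into cell-free DMEM with 10% FBS and fluorescence was read at excitation 540 nm. Activity is expressed as Rose Bengal sodium equivalency.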

[5] = qHTS assay to test for compound auto fluorescence at 590 nm (red) in HepG2 cell free culture (AID 720684)
How it was run: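 Red fluorescence (540 nm excitation, 590 nm emission) was measured after compound transfer into cell-free MEM supplemented with 10% FBS. Values are equivalencies against Rose Bengal sodium.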

[6] = qHTS assay to test for compound auto fluorescence at 460 nm (blue) in HepG2 cell free culture (AID 720685)
How it was run: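 Compound (23 nL) or DMSO pinned into cell-free MEM with 10% FBS; blue fluorescence read at 405/460 nm excitation/emission, expressed as auto-fluorescence equivalency to triamterene.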

[7] = qHTS assay to test for compound auto fluorescence at 535 nm (green) in HepG2 cell free culture (AID 720686)
[8] = qHTS assay to test for compound auto fluorescence at 460 nm (blue) in HepG2 cells (AID 720687)
How it was run: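 Cells (2,000/well in MEM with 10% FBS) attached overnight at 37 C, then were exposed to compound or DMSO for 1 hr at 37 C, 5% CO2. Fluorescence read at Ex/Em 405/460 nm, expressed as triamterene-equivalent signal.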

[9] = target: Glucocorticoid receptor (Homo sapiens) (UniProt P04150); test: qHTS assay to identify small molecule agonists of the glucocorticoid receptor (GR) signaling pathway (AID 720691; active = well fitted activation curve with a large enough effect in the signal ratio in the repeat runs, not every such curve was filed as active; the % refers to the signal ratio)
Sequence of Glucocorticoid receptor (Homo sapiens) (P04150 whole entry, looked up): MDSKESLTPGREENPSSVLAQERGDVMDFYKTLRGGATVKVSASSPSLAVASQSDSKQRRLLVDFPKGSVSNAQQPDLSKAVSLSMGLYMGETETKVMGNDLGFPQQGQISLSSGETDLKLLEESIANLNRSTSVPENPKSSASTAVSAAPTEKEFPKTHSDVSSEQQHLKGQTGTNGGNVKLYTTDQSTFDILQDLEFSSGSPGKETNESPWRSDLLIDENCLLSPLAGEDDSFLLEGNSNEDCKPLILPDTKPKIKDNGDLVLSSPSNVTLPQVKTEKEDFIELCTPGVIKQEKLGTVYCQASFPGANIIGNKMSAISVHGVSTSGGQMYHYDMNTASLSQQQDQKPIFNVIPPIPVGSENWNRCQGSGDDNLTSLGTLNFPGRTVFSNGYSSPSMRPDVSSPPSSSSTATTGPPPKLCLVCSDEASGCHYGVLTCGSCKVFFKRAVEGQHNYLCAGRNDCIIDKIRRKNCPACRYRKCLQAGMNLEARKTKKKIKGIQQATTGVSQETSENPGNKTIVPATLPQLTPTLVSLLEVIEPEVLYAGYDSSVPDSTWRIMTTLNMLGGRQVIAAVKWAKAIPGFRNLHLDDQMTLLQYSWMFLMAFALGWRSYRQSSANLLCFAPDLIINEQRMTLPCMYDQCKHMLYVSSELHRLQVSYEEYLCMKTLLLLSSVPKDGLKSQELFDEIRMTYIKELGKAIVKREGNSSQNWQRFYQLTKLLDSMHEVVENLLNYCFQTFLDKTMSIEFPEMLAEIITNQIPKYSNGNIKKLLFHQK
How it was run: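 Agonist mode in a HeLa line carrying a GRE-controlled beta-lactamase reporter. Compounds act for 18 h at 37 C before a 2 h room-temperature FRET substrate step and fluorescence reading.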

[10] = target: Glucocorticoid receptor (Homo sapiens) (UniProt P04150); test: qHTS assay to identify small molecule antagonists of the glucocorticoid receptor (GR) signaling pathway (AID 720692; active = well fitted inhibition curve with a large enough effect in the signal ratio in the repeat runs, not every such curve was filed as active; the % refers to the signal ratio)
How it was run: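 Cells plated, rested 4 h at 37 C/5% CO2; compounds in DMSO pin-transferred; dexamethasone added to 5 nM final; 18 h at 37 C; B/G FRET substrate added, 2 h room temperature; fluorescence measured.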

[11] = qHTS assay to identify small molecule antagonists of the glucocorticoid receptor (GR) signaling pathway - cell viability counter screen (AID 720693); note: nearly all actives have a fitted effect of over 55% in size
[12] = qHTS assay for identifying genotoxic compounds that show differential cytotoxicity against isogenic chicken DT40 cell lines with known DNA damage response pathways - wild type cell line (AID 743012); note: nearly all actives have a fitted effect of over 60% in size
How it was run: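 Cells (DT40 wild type, 300/well) are treated with DMSO-dissolved compounds after a ~0.5 h pre-incubation and kept 40 h at 37 C/5% CO2. Viability is then measured by CellTiter-Glo luminescence following 30 min at room temperature.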

[13] = qHTS assay for identifying genotoxic compounds that show differential cytotoxicity against isogenic chicken DT40 cell lines with known DNA damage response pathways - Rev3 mutant cell line (AID 743014); note: nearly all actives have a fitted effect of over 55% in size
[14] = qHTS assay for identifying genotoxic compounds that show differential cytotoxicity against isogenic chicken DT40 cell lines with known DNA damage response pathways - Rad54/Ku70 mutant cell line (AID 743015); note: nearly all actives have a fitted effect of over 60% in size
[15] = qHTS assay to identify small molecule antagonists of the androgen receptor (AR) signaling pathway using the MDA cell line - cell viability counter screen (AID 743041; note: nearly all actives have a fitted effect of over 45% in size)
How it was run: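 MDA-kb2 AR-luc human breast carcinoma cells (MMTV-luciferase, AR/GR responsive) were treated with compounds plus R1881 agonist for 16 h at 37 °C. Viability was read as CellTiter-Fluor fluorescence in the same wells as the reporter assay.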

[16] = qHTS assay to identify small molecule antagonists of the thyroid receptor (TR) signaling pathway - cell viability counter screen (AID 743064); note: nearly all actives have a fitted effect of over 50% in size
How it was run: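 GH3.TRE-Luc rat pituitary cells dosed after 4 hr plating, co-stimulated with T3 at 1 nM final, incubated 23.5 h at 37 C. Viability measured in the same wells by CellTiter-Fluor fluorescence after 30 min further at 37 C.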

[17] = qHTS assay to identify small molecule antagonists of the androgen receptor (AR) signaling pathway - cell viability counter screen (AID 743033; note: nearly all actives have a fitted effect of over 45% in size)
[18] = target: Androgen receptor (Homo sapiens) (UniProt P10275); test: qHTS assay to identify small molecule agonists of the androgen receptor (AR) signaling pathway (AID 743036; active = well fitted activation curve with a large enough effect in the signal ratio in the repeat runs, with a control signal flat, not every such curve was filed as active; the % refers to the signal ratio)
Sequence of Androgen receptor (Homo sapiens) (P10275 whole entry, looked up): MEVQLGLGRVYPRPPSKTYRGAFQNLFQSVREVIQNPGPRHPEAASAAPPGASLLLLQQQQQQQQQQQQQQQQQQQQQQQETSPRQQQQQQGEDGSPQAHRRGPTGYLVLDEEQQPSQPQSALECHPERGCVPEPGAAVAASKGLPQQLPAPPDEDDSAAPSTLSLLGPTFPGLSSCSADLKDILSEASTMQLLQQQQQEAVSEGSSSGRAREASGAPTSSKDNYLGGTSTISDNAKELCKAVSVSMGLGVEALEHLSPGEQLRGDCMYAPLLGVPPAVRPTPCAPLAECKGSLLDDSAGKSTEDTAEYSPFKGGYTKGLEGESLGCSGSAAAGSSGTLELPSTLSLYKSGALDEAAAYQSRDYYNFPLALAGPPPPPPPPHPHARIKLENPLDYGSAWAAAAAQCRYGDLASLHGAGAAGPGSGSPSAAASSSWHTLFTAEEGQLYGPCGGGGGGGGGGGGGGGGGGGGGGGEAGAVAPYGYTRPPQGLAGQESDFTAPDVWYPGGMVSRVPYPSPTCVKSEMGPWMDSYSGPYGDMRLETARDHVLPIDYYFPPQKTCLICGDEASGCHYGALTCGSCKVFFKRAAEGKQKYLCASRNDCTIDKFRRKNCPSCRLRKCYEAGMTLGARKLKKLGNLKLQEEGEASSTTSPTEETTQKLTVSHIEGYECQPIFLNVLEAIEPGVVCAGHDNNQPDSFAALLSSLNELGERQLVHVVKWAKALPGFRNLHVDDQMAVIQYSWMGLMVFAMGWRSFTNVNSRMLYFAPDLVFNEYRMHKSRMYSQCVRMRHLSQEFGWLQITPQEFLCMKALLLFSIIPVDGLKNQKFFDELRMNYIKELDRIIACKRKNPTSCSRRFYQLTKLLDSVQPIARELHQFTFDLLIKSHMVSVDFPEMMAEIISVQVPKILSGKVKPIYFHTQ
How it was run: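 AR-UAS-bla HEK293 cells, plated 4 h before dosing, were treated with compound for 16 h at 37C. beta-Lactamase reporter read after 2 h with LiveBLAzer B/G FRET substrate at room temperature.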

[19] = target: Androgen receptor (Homo sapiens) (UniProt P10275); test: qHTS assay to identify small molecule agonists of the androgen receptor (AR) signaling pathway using the MDA cell line (AID 743040; note: nearly all actives have a fitted effect of over 20% in size)
How it was run: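 MDA-kb2 breast carcinoma cells stably carrying an MMTV-driven luciferase reporter (AR- and GR-responsive) were seeded and held 5 h at 37C, 0% CO2, then exposed to compounds in DMSO for 16 h. Luminescence was read 30 min after ONE-Glo addition.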

[20] = target: Androgen receptor (Homo sapiens) (UniProt P10275); test: qHTS assay to identify small molecule antagonists of the androgen receptor (AR) signaling pathway using the MDA cell line (AID 743042; note: nearly all actives have a fitted effect of over 55% in size)
How it was run: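 MDA-kb2 cells (human breast carcinoma, stably carrying an MMTV-luciferase reporter responsive to AR and GR) were plated at 3,000 cells/well and preincubated 5 hr at 37C, then given compound plus R1881 agonist for 16 h. ONE-Glo luminescence was read.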

Measured: Potency

CC(=O)S[C@H](C(=O)N[C@H]1Cc2ccccc2[C@H]2CCC[C@@H](C(=O)O)N2C1=O)C(C)C
inactive: [1] | [2] | [3] | [4] | [5] | [6] | [7] | [8] | [9] | [10] | [11] | [12] | [13] | [14] | [15] | [16]

CC(C)(C)N
inactive: [1] | [2] | [3] | [4] | [5] | [6] | [7] | [8] | [9] | [10] | [11] | [12] | [13] | [14] | [15] | [16]

Cc1c(Cl)cccc1[N+](=O)[O-]
inactive: [1] | [2] | [3] | [4] | [5] | [6] | [7] | [8] | [9] | [10] | [11] | [12] | [13] | [14] | [17] | [15] | [16]

CC(C(=O)O)c1ccc(/C=C2\CCCCC2=O)cc1 (stereo unspecified)
inactive: [1] | [2] | [3] | [4] | [5] | [6] | [7] | [8] | [9] | [10] | [11] | [12] | [13] | [14] | [17] | [15]

O=C(O)c1ccc(O)c(O)c1
inactive: [1] | [2] | [3] | [4] | [5] | [6] | [7] | [8] | [9] | [10] | [11] | [12] | [13] | [14] | [17] | [18] | [19] | [15] | [20]

OCCCO
inactive: [1] | [2] | [3] | [4] | [5] | [6] | [7] | [8] | [9] | [10] | [11] | [12] | [13] | [14] | [18] | [19] | [15] | [20]

COC(=O)C(C)(C)C
inactive: [1] | [2] | [3] | [4] | [5] | [6] | [7] | [8] | [9] | [10] | [11] | [12] | [13] | [14] | [17] | [15] | [16]

C=CCCC
inactive: [1] | [2] | [3] | [4] | [5] | [6] | [7] | [8] | [9] | [10] | [11] | [12] | [13] | [14] | [17] | [15] | [16]

Source: PubChem BioAssay (Tox21)
